# Laboratory results taken from ChEMBL document CHEMBL1157539, “Thousands of chemical starting points for antimalarial lead identification” (Nature, 2010).
# How the values were obtained:
# Format in all cases: functional
# Plasmodium falciparum [1] = test: GSK_TCMDC: Inhibition of Plasmodium falciparum 3D7 in whole red blood cells, using parasite LDH activity as an index of growth. Test compounds present at 2uM
# Plasmodium falciparum [2] = test: GSK_TCMDC: Inhibition of Plasmodium falciparum Dd2 in whole red blood cells, using parasite LDH activity as an index of growth. Test compounds present at 2uM
# HepG2 = test: GSK_TCMDC: Percent inhibition of human HepG2 cell line. Test compounds present at 10uM.
Compound,Inhibition (Plasmodium falciparum [1]) [%],Inhibition (Plasmodium falciparum [2]) [%],Inhibition (HepG2) [%]
COc1ccc(NC(=O)NC2CCN(c3ccnc4cc(Cl)ccc34)C2)cc1.O=C(O)C(F)(F)F (configuration not stated),100,69,10
COc1cc(Cc2cnc(N)nc2N)cc(OCCCCCCN2C(=O)c3ccccc3C2=O)c1OC,95,3,15
O=C(O)C(F)(F)F.O=S(=O)(NCCN1CCCC1)c1ccc(-c2cccc(CNCc3ccsc3)c2)s1,90,43,42
CN(C)c1c(CNCCCCCCNCc2ccc3ccccc3c2N(C)C)ccc2ccccc12.CS(=O)(=O)O,100,51,100
Cl.Nc1nc(N)c2c(ccc3c2ccn3CCCC2CCCNC2)n1 (configuration not stated),98,55,67
CN1CCN(c2ccnc3cc4c(cc23)N(C(=O)Nc2ccc(-c3ccncc3)c3ccccc23)CC4)CC1.Cl,100,97,10
S=c1nc(-c2ccccc2)n2ccsc2n1,95,0,3
COc1ccc(NC(=O)/C=C/c2ccccc2Cl)cc1OCCN1CCC(NC2CC2)CC1,100,66,23
COc1ccc(OC)c2c1CC1NCC2c2c(OC)ccc(OC)c21.Cl (configuration not stated),99,3,2
CCOC(=O)c1cnc2c(OC)cc(OC)c(Cl)c2c1Nc1cccc(C)c1C,100,99,5
Br.Cc1ccc2ccccc2c1CCCON1C(=N)N=C(N)NC1(C)C,95,97,65
COc1cccc(CN2Cc3ccccc3OC3(CCN(Cc4c[nH]c5cnccc45)CC3)C2)c1.O=C(O)C(F)(F)F,83,83,39
CCCN1CCC(c2c[nH]c3ccc(NC(=O)Nc4cccc(Cl)c4Cl)cc23)CC1,100,17,30
Cc1cc(N/N=C/c2ccccc2[N+](=O)[O-])c2cc(C(F)(F)F)ccc2n1,97,39,0
CCCCN(C)CC#Cc1ccc2[nH]c(C)c(Cl)c(=O)c2c1,98,97,0
O=C(N[C@H]1CCN(Cc2ccc(OCCN3CCCC3)c(Cl)c2)C1)c1ccc(Cl)c(Cl)c1.O=C(O)C(F)(F)F,100,46,68
Br.CCCc1cc(C(C)=O)ccc1OCCCON1C(=N)N=C(N)NC1(C)C,96,96,61
O=C(/C=C/c1ccc(Cl)c(Cl)c1)N1CCC(CN2CCC(Cc3cc4ccccc4[nH]3)CC2)CC1,96,56,49
Cc1nc(N)nc(N)c1OCCCOc1ccccc1Br.Cl,94,96,57
CC(=O)c1cc(N2CCCC2)ccc1N,97,97,1

Compound,Inhibition (Plasmodium falciparum [1]) [%],Inhibition (Plasmodium falciparum [2]) [%],Inhibition (HepG2) [%]
CCc1cccc(NC(=O)c2ccc(CN3CCCN(CC4CCCCC4)CC3)cc2)c1.O=C(O)C(F)(F)F,84,36,44
COc1ccc(C2CCN(CCCNC(=O)c3ccc(NC(=O)c4ccc(Cl)cc4)cc3)CC2)c(OC)c1,99,58,26
Cc1cc(N2CCCC2)nc(Nc2ccc(NC(=O)C3CCCC3)cc2)n1,100,81,27
Cc1cnc(-c2ccc(NC(=O)N3CCc4cc5nccc(N6CCN7CCC[C@H]7C6)c5cc43)c3ccccc23)o1.Cl,100,45,12
O=C(Cc1c[nH]cn1)Nc1ccc(-c2ccc(-c3nc4ccccc4[nH]3)s2)cc1,90,34,44
COc1cccc2cc(C(=O)N[C@@H](CC(C)C)C(=O)N[C@H](C=NNC(=O)OC(C)(C)C)CC(C)C)oc12,88,57,8
CCN1CCC(N(Cc2ccc(-c3ccc(C(F)(F)F)cc3)cc2)C(=O)CCCCn2c(CCc3cccc(F)c3F)nc(=O)c3ccccc32)CC1,90,77,54
Cc1cc(=O)c(-c2ccc(Oc3ccc(C(F)(F)F)cc3)cc2)c(C)n1O,94,78,18
CN1CCN(c2ccnc3ccc(NC(=O)Cc4cccc(Cl)c4Cl)cc23)CC1,100,64,8
CN(C)c1ccc(-c2ccc(C(=O)NC3CCN(Cc4ccc(C(C)(C)C)cc4)CC3)s2)cc1.O=C(O)C(F)(F)F,95,59,35
COc1ccc(-c2nc(NC(=O)CS(=O)(=O)c3ccc(F)cc3)sc2C)cc1,100,99,20
COc1cccc(Cc2cnc3nc(N)nc(N)c3c2C)c1,94,76,57
OCCN1CCN(c2ccc(Nc3ccnc4cc5ccccc5cc34)cc2)CC1,100,100,98
O=C(O)C(F)(F)F.O=C1CCCN1CCCNCc1cccc(-c2ccc(-c3nc4ccccc4[nH]3)s2)c1,97,0,0
CCCCc1ccc(S(=O)(=O)Nc2ccc3c(c2)CCN(Cc2c[nH]c4cnccc24)CC3)cc1.O=C(O)C(F)(F)F,99,12,41
O=C(Nc1cccc(OC2CCN(Cc3ccccc3)CC2)c1)c1ccc([N+](=O)[O-])cc1.O=C(O)C(F)(F)F,100,2,6
N#Cc1cccc(NC(=O)NC2CCN(CCCCCNC(=O)/C=C/c3ccc(Cl)c(Cl)c3)CC2)c1,100,7,31
O=c1cc(NCCCN(Cc2cc3c(Cl)cc(Cl)cc3[nH]2)Cc2cc3c(Cl)cc(Cl)cc3[nH]2)[nH]c2ccccc12,87,80,23
Brc1ccsc1-c1nc(NCCC(c2ccccc2)c2ccccc2)no1,94,81,17
CCOc1cc2ccccc2cc1CNCCCCCCNCc1cc2ccccc2cc1OCC.CS(=O)(=O)O,100,76,99

Compound,Inhibition (Plasmodium falciparum [1]) [%],Inhibition (Plasmodium falciparum [2]) [%],Inhibition (HepG2) [%]
O=C(Nc1ccon1)c1cc(-c2cccnc2)nc2ccc(Cl)cc12,98,76,0
Br.CCCc1cc(OCCCOc2ccccc2)ccc1OCCCON1C(=N)N=C(N)NC1(C)C,94,96,68
CC(=O)c1ccc(N2C(=O)C3C(Cc4ccc(OC(C)(C)C)cc4)NC4(C(=O)N(Cc5ccc(C(C)(C)C)cc5)c5ccccc54)C3C2=O)cc1 (configuration not stated),86,81,13
NC1CCN(Cc2cccc(-c3ccc(-c4nc5ccccc5[nH]4)s3)c2)C1.O=C(O)C(F)(F)F (configuration not stated),100,62,36
O=C(Nc1cccc(-c2csc(-c3ccccc3)n2)c1)c1cccs1,89,71,0
COc1ccccc1COc1c(C)nc(N)nc1N.Cl,98,1,32
CC(C)(Oc1c(C2CCN(CCCCNC(=O)c3ccc(-c4ccc(Cl)cc4)cc3)CC2)ccc2c1CCCC2)C(N)=O,93,5,100
Cl.Nc1ccc(-c2cc(Cl)cc(Cl)c2)cc1-c1cc2ccccc2[nH]1,100,97,0
COc1ccc2[nH]c(C)cc(=NN=Cc3cccc(Cl)c3)c2c1,100,100,13
CCN1CCC(N(CCCCCCCCc2ccc(C(F)(F)F)cc2)C(=O)Cn2c(CCc3cccc(F)c3F)cc(=O)c3ccccc32)CC1.O=C(O)C(O)C(O)C(=O)O,88,65,89
Cc1[nH]c(C)c(-c2ccc(OCc3cccc(C(F)(F)F)c3)nc2)c(=O)c1Br,99,97,37
COc1cc(F)c2ncc(Cl)c(CCN3CCC(NCc4ccc5c(n4)NC(=O)CO5)CC3)c2c1.Cl,89,19,20
CN(C)C(S)=NN=Cc1cccc(O)c1O,91,55,11
COc1ccc2nccc([C@@H](O)CN3CCC(NC(=O)CCC(=O)c4cc(C(C)(C)C)ccc4OC)CC3)c2c1,94,51,26
COc1cc2c(cc1C(F)(F)F)N(C(=O)Nc1cc(F)c(F)c(-c3cccnc3)c1)CC2,90,15,20
Cc1cc(NC(=O)Nc2cccc(C#N)c2)c2ccccc2n1,100,82,17
CN1CCC(C(=O)Nc2ccc(-c3cccc(-c4nc5cc(C(F)(F)F)ccc5[nH]4)c3)cc2)CC1,100,97,28
O=C(c1ccccc1[N+](=O)[O-])N(Cc1ccccc1)c1ccccn1,91,0,0
CCNC(=O)Nc1ccc(-c2ccc(-c3nc4cccc(C)c4[nH]3)s2)cc1,96,13,18
